# Only some compounds are listed: those with a hit (about 12% of all), similar ones and a draw of the others.
# WT yeast gro inh: growth inhibition of WT strain, primary screen, mitochondrial fusion inhibitor project, WT and mutant strains, chemical genetic. mitochondrial fusion phenotypic screen. inhibition, % at 10 µM. 190,000 compounds, 2.1% hits. AID 1362, 2008; in the data active = inhibition above about 58%; tested in S. cerevisiae
# Calpain2 inh: inhibitors of pig calpain II, primary screen, biochemical, fluorogenic peptide substrate, 1536-well. AID 1236, 2008. purified calpain II, 30 min. 220,000 compounds, 0.37% hits. inhibition, % at 16 µM;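 active = inhibition above about 50%, limit read from the data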
# KCC2 mod: KCC2 cotransporter modulators, thallium flux, primary screen, cell-based, HEK293 KCC2, FluoZin-2 fluorescence, MLSMR; B-score of Tl+ flux slope (higher = more flux/activation; lower = inhibition) at 10 µM; 190,000 compounds, 2.2% hits; Solute carrier family 12 member 5 (Homo sapiens), Q9H2X9; KCC2 cells, thallium flux FluoZin-2 fluorescence;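 active = thallium flux slope and its plate-corrected score both differing from the plate sample mean at a set confidence after two filtering rounds, in either direction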;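 note: slope of fluorescence scaled to starting intensity during 10 to 20 s after thallium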
# L major viab: Leishmania major promastigote growth inhibition, primary screen; Leishmania major promastigotes, resazurin fluorescence viability; inhibition, % at 10 µM; 200,000 compounds, 9% hits; in the data active = inhibition above about 50%;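 note: promastigotes grown with compound for 44 hours at 28 °C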
# ROMK mod: ROMK potassium channel modulators, primary screen, cell-based, thallium flux, MLSMR library | Tet-inducible ROMK, thallium flux fluorescence; actives lie on both sides | B-score at 10 µM | 130,000 compounds, 2% hits | AID 1918, 2009;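 active = signal ratio slope over the read window, or its plate-corrected B-score, at least 3 SD from the plate mean, either direction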;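 note: B-score of the F/F0 ratio slope over 7 to 12 s after thallium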
# Target sequence (P48048 whole entry, looked up): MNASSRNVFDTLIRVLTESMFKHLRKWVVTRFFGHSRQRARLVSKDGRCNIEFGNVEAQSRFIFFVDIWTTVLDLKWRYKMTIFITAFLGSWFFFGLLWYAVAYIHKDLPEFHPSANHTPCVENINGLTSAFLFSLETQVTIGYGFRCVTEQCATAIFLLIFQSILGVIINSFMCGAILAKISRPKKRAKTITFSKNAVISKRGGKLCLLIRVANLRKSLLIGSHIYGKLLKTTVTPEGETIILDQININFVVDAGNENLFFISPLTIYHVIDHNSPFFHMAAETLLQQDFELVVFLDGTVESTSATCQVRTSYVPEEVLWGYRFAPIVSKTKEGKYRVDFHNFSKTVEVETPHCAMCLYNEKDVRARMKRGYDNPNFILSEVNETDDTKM
# Starred values were filed as active, the others as inactive; i = inactive; / = no result shown.
SMILES,WT yeast gro inh,Calpain2 inh,KCC2 mod,L major viab,ROMK mod
CCN(Cc1ccccc1)C(c1ccccn1)c1nnnn1C1CCCCC1 (stereo not drawn),7.8,5.0,0.102,33.5,/
COc1ccc(N(C(C)C(=O)Nc2cccnc2)S(C)(=O)=O)cc1 (stereo not drawn),-10.8,-3.6,0.42,-6.3,0.115
CC1(CCc2ccccc2)NC(=S)N(c2ccc(Cl)cc2)N1 (stereo not drawn),58.9*,-7.0,-0.0301,-10.0,-0.469
O=C(CNC(=O)c1ccc2ccccc2c1)OCC(=O)N1CCN(S(=O)(=O)c2ccc3ccccc3c2)CC1,-1.3,-83.0,-0.0893,-8.9,/
COc1cc(SC)ccc1C(=O)Nc1ccc2c(c1)OCCO2,10.8,11.4,/,10.9,-0.256
CCOc1cccc(/C=C/c2cc(C(=O)O)c3ccccc3n2)c1OC,/,-22.9,-0.446,/,/
CN1C(=O)/C(=C/c2cn(CC(=O)N3CCCCC3)c3ccccc23)c2ccccc21,2.4,-56.9,/,86.1*,-2.19
CC(C)(C)c1ccccc1NC(=O)c1ccco1,-14.5,-33.0,/,-4.3,/
O=C(/C=C/c1ccncc1)c1ccc(NC(=O)c2ccccc2F)cc1,-4.7,-11.7,-1.17,100.2*,-1.79
Cc1nn(Cc2ccccc2Cl)c(C)c1NC(=O)NC12CC3CC(CC(C3)C1)C2,72.6*,18.5,0.327,17.1,/
COc1ccccc1/C=C/C(=O)NCc1cccnc1,-8.8,-27.9,0.304,16.1,/
COc1ccc(-c2nc3c4ccccc4ccn3c2CN2CCOCC2)cc1OC,/,-72.2,-0.317,/,-0.582
CCN(c1cccc(C)c1)S(=O)(=O)c1ccc2c3c(cccc13)C(=O)N2,-7.8,-35.3,-0.000893,98.9*,-1.67
CN1CCN(C(=O)c2cc3nc(-c4ccccc4)cc(-c4ccccc4)n3n2)CC1,11.3,i,0.241,95.4*,-0.817
O=C(NC1CCN(Cc2ccccc2)CC1)c1ccc(N2CC3CC(C2)c2cccc(=O)n2C3)c([N+](=O)[O-])c1 (stereo not drawn),-3.7,-9.2,0.0525,-4.8,-0.108
N/C(Cc1ccc([N+](=O)[O-])cc1)=N\OC(=O)c1ccc(Br)cc1,22.0,7.1,-0.0328,2.4,/
Cc1cc(NC(=O)CN2C(=O)NC3(CCCCC3C)C2=O)no1 (stereo not drawn),2.5,15.6,0.182,58.1*,0.557
COC(=O)c1cccc(NC(=O)Nc2ccc(Cl)c(Cl)c2)c1,23.1,26.1,/,87.1*,/
Cc1ccccc1N=Nc1c(C)[nH]n(C(N)=S)c1=O,61.2*,22.8,10.6*,52.8*,-0.558
Cc1cc(Cl)cc(Br)c1OCCCNCC(C)O (stereo not drawn),9.6,27.5,-0.15,29.7,0.0465
COc1ccc(N(CC(=O)N2CCN(Cc3ccc4c(c3)OCO4)CC2)S(=O)(=O)c2ccc(F)cc2)cc1,/,-15.2,-0.237,/,/
CS(=O)(=O)NCCCNc1ccc(C(F)(F)F)cc1[N+](=O)[O-],/,8.2,-0.0907,/,0.0539
COC(=O)c1ccc(NC(=O)Nc2ccc(F)c(Cl)c2)cc1,61.5*,12.2,0.0801,-5.5,/
Cc1ccc(/C(N)=N/OC(=O)N2c3ccccc3Sc3ccccc32)cc1,/,/,/,99.5*,/
COc1ccc(Cl)cc1N(CC(=O)N(C)C)S(=O)(=O)c1ccc(C)c([N+](=O)[O-])c1,7.6,-34.6,-0.155,9.8,0.578
SMILES,WT yeast gro inh,Calpain2 inh,KCC2 mod,L major viab,ROMK mod
O=C1CSC(c2cccc(Cl)c2Cl)N1c1ccccn1 (stereo not drawn),37.7,20.7,-0.722,90.7*,0.0506
Clc1ccc2nc(-c3ccccc3)c(CN3CCOCC3)n2c1,10.0,12.2,/,59.6*,0.295
CN1CCCC1CCNS(=O)(=O)c1ccc(Br)cc1 (stereo not drawn),0.0,-5.9,0.514,96.1*,-0.249
Cc1cc(C)c(-n2nnnc2SCC(=O)c2cccs2)c(C)c1,/,-5.3,0.584,/,/
CCCC(=O)Nc1ccccc1Sc1ncnc2scc(-c3ccccc3)c12,17.8,18.1,-3.57,54.8*,-0.0644
Cc1ccccc1C(=O)NC(C)c1ccc2c(c1)CCCC2 (stereo not drawn),9.1,17.4,/,11.3,/
Cc1cccc(C)c1NC(=O)Cn1nc(-c2ccccc2)nc1-c1ccccc1,6.1,-72.1,0.171,-2.5,/
ClC(/C=N/n1cnnc1)=C/c1ccccc1,/,-11.2,-0.272,/,/
COc1ccc(F)c(CN2CCC(N3CCC(C(=O)N4CCOCC4)CC3)CC2)c1,-17.5,-30.1,-0.346,37.0,-1.03
CC(C)Oc1ccc(CNCCC2(C(C)C)CCOC(C)(C)C2)cc1 (stereo not drawn),9.1,5.5,-0.0317,95.5*,-1.99
COc1ccc(-c2noc(CN3CCCCC3)n2)cc1OC,1.0,-27.4,/,0.4,/
CNC(=S)N/N=C(\C)c1ccc(Cl)s1,0.2,-8.4,12.7*,-2.7,/
COc1ccc2[nH]c3c(=O)n(Cc4ccncc4)cnc3c2c1,/,-177.6,0.509,/,/
O=C(NCc1ccccn1)c1ccccc1-c1ccccc1,-9.8,11.0,0.0112,-3.2,-0.046
CC12CCC(c3c(C(=O)Nc4nccs4)nn(-c4ccccc4)c31)C2(C)C (stereo not drawn),76.3*,6.0,1.6,100.0*,/
O=S1(=O)N=C(N(CCO)/N=C/C=C/c2ccccc2)c2ccccc21,-13.6,-2.1,0.48,53.1*,-0.461
CCCC(=O)Nc1ccc(Nc2ccccc2)cc1,13.3,20.6,-0.876,63.6*,0.179
Cc1c(C(=O)Nc2cc(S(=O)(=O)N3CCOCC3)ccc2N2CCOCC2)oc2ccccc12,23.1,-137.3,0.778,45.4,-0.154
Cc1nc2sc(C#N)c(N)c2c2c1CCCC2,0.0,/,-2.69,10.0,2.61
CC(C)c1ccc(S(=O)(=O)Nc2ccc(SC(F)F)cc2)cc1,85.0*,27.5,-0.334,-9.6,/
O=C(O)c1ccccc1C(=O)NCC(O)COc1ccc(Cl)cc1 (stereo not drawn),/,4.3,0.194,/,0.154
CCC(C)COC(=O)C(C#N)c1nc2ccccc2nc1N1CCCCC1 (stereo not drawn),48.6,-6.7,/,33.2,/
O=C(Nc1ccc2oc(-c3ccccc3F)nc2c1)c1ncn[nH]1,-28.8,-252.4,-1.07,100.3*,-0.169
CC(/C=C/c1ccccc1)=N\Nc1ccccc1[N+](=O)[O-],12.1,4.5,0.582,-1.6,0.504
Cc1cccc(C)c1N(CC(=O)Nc1cc(Cl)ccc1Oc1ccccc1)S(C)(=O)=O,25.1,52.0*,-1.13,10.2,/
COc1ccc(-c2cc(C(F)(F)F)nc(SCCC(=O)N3CCN4CCCC4C3)n2)cc1 (stereo not drawn),-2.7,-92.3,-0.578,55.0*,/
O=C1CCCC/C1=C/NCc1ccc(F)cc1,-14.0,0.4,-0.0874,-2.4,0.646
CCOc1ccc(Br)cc1S(=O)(=O)Nc1ccc(N2CCOCC2)cc1,20.7,-16.9,2.14,8.1,1.18
COc1ccc(C(=O)CSc2nc(C(C)(C)C)nc3ccccc23)cc1,40.5,52.5*,0.801,7.4,1.47
